The values that follow come from the antibiotic and cytotoxicity screens of Wong et al. (2023).

The structures appear in SMILES notation. The whole screen tested about 39,000 compounds, of which about 3,300 (8.5%) were called active. Only a selection was taken, and actives are over-represented in it overall.

The test system of the experiment is HepG2. Briefly: cytotoxicity call (relative viability < 0.9). The note with it: 10 µM.
As for `C[C@@H]1CN([C@@H](C)CO)C(=O)Cc2cc(NS(=O)(=O)c3cn(C)cn3)ccc2O[C@@H]1CN(C)S(=O)(=O)c1ccc(Cl)cc1`, the cytotoxicity call is “inactive”.

For the molecule `C[C@@H]1CCCCO[C@@H](CN(C)Cc2ccccc2)[C@H](C)CN([C@H](C)CO)C(=O)c2cc(NC(=O)Nc3ccc(C(F)(F)F)cc3)ccc2O1`, the cytotoxicity call was “active”.

As for `N#CCC(=O)Nc1ccncc1`, the cytotoxicity call was “inactive”.

As to `NCc1cn(-c2ccccc2)nc1C12CC3CC(CC(C3)C1)C2`, the cytotoxicity call is “active”.

In the case of `O=C(O)C12CC(C1)C2`, the cytotoxicity call is “inactive”.

Regarding `C[C@H]1CN([C@@H](C)CO)S(=O)(=O)c2ccc(C#Cc3ccncc3)cc2O[C@@H]1CN(C)C(=O)C1CCC1`, the cytotoxicity call was “inactive”.

On to `O=C(O)c1cc2cc(F)ccc2s1`, for which the cytotoxicity call was “inactive”.

Regarding `COc1ccc(CN(C)C[C@@H]2OCCCC[C@@H](C)Oc3ccc(NC(=O)Nc4ccc(C(F)(F)F)cc4)cc3C(=O)N([C@H](C)CO)C[C@H]2C)cc1`, the cytotoxicity call was “active”.

As to `C[C@@H]1CN([C@@H](C)CO)C(=O)c2cccc(NC(=O)c3nc4ccccc4s3)c2O[C@H]1CN(C)CC1CCCCC1`, the cytotoxicity call was “inactive”.

Turning to `C[C@@H]1CN([C@H](C)CO)C(=O)c2cccc(NS(=O)(=O)c3ccc(F)cc3)c2O[C@@H]1CN(C)S(C)(=O)=O`, the cytotoxicity call was “inactive”.

With `C[C@@H]1CN([C@H](C)CO)C(=O)c2cc(NC(=O)Nc3ccc(C(F)(F)F)cc3)ccc2O[C@H]1CN(C)Cc1ccc2c(c1)OCO2`, the cytotoxicity call is “inactive”.

For `C[C@@H]1CCCCO[C@@H](CN(C)Cc2ccccc2)[C@@H](C)CN([C@H](C)CO)C(=O)c2cc(NC(=O)NC3CCCCC3)ccc2O1`, the cytotoxicity call was “inactive”.

Regarding `C[C@@H]1CN([C@H](C)CO)C(=O)c2cc(NS(=O)(=O)c3ccc(Cl)cc3)ccc2O[C@@H](C)CCCCO[C@@H]1CN(C)Cc1ccc(C(F)(F)F)cc1`, the cytotoxicity call was “inactive”.

With `C[C@@H]1CN([C@H](C)CO)C(=O)Cc2cc(NC(=O)Cc3cn(C)c4ccccc34)ccc2O[C@@H]1CN(C)Cc1ccc(Oc2ccccc2)cc1`, the cytotoxicity call was “active”.

In the case of `Cc1noc(C)c1S(=O)(=O)Nc1cccc2c1O[C@H](CN(C)S(C)(=O)=O)[C@H](C)CN([C@H](C)CO)C2=O`, the cytotoxicity call is “inactive”.

As to `O=C(C[C@H]1C[C@H]2c3cc(NC(=O)Nc4ccc(C(F)(F)F)cc4)ccc3O[C@H]2[C@@H](CO)O1)NCc1cc(F)ccc1F`, the cytotoxicity call was “inactive”.

Take `CCC(NC(C)C)C(O)c1ccc(O)c(O)c1.CS(=O)(=O)O` (configuration not stated): the cytotoxicity call is “inactive”.

For `C[C@@H]1CN([C@H](C)CO)C(=O)c2cccc(NC(=O)c3nc4ccccc4s3)c2O[C@@H]1CN(C)C(=O)Nc1ccc(C(F)(F)F)cc1`, the cytotoxicity call was “inactive”.

With `C[C@@H]1CN([C@H](C)CO)C(=O)c2cc(NS(=O)(=O)c3ccc(F)cc3)ccc2O[C@@H](C)CCCCO[C@@H]1CN(C)Cc1ccc2c(c1)OCO2`, the cytotoxicity call was “inactive”.

`C[C@@H]1CN([C@@H](C)CO)C(=O)Cc2cc(NC(=O)Cc3cn(C)c4ccccc34)ccc2O[C@H]1CN(C)Cc1ccc(C(F)(F)F)cc1`: the cytotoxicity call was “active”.

For `C[C@@H]1CCCCO[C@@H](CN(C)Cc2ccc(Cl)c(Cl)c2)[C@H](C)CN([C@@H](C)CO)C(=O)c2cc(NC(=O)Nc3ccc4c(c3)OCO4)ccc2O1`, the cytotoxicity call was “inactive”.

As to `C[C@H]1CN([C@@H](C)CO)C(=O)c2cc(NS(=O)(=O)c3ccccc3)ccc2O[C@@H]1CN(C)Cc1ccncc1`, the cytotoxicity call was “inactive”.

For the molecule `CC(C)NC(=O)Nc1ccc2c(c1)C(=O)N([C@@H](C)CO)C[C@@H](C)[C@@H](CN(C)S(=O)(=O)c1cn(C)cn1)OCCCC[C@@H](C)O2`, the cytotoxicity call is “inactive”.

With `C[C@@H]1CN([C@@H](C)CO)C(=O)Cc2cc(NC(=O)NC3CCCCC3)ccc2O[C@H]1CN(C)Cc1ccc(Cl)c(Cl)c1`, the cytotoxicity call is “inactive”.

In the case of `COCCOC(=O)N1C(=O)[C@@]2(c3cc(C#CC4(O)CCCCCC4)ccc31)[C@H](C(=O)NC[C@H](O)c1ccccc1)[C@H]1C(=O)O[C@H](c3ccccc3)[C@H](c3ccccc3)N1[C@@H]2c1ccc(OCCO)cc1`, the cytotoxicity call was “inactive”.

For the molecule `CNC(=O)Cc1cnc(N)s1`, the cytotoxicity call is “inactive”.

As for `C[C@@H]1CN([C@H](C)CO)C(=O)c2cccc(NC(=O)c3cnccn3)c2O[C@H]1CN(C)Cc1ccncc1`, the cytotoxicity call is “inactive”.

With `N#CCOc1cccc2ccccc12`, the cytotoxicity call was “inactive”.

With `C[C@@H]1CN([C@H](C)CO)C(=O)c2cc(NC(=O)c3ccccc3)ccc2O[C@@H](C)CCCCO[C@H]1CN(C)Cc1ccc(Cl)c(Cl)c1`, the cytotoxicity call is “active”.

Regarding `C[C@@H]1CN([C@H](C)CO)C(=O)c2cccc(NC(=O)c3ccc(-c4nccs4)cc3)c2O[C@H]1CN(C)Cc1ccc(Cl)c(Cl)c1`, the cytotoxicity call is “inactive”.

As for `C[C@@H]1CN([C@H](C)CO)C(=O)c2cc(C#Cc3ccccc3F)cnc2O[C@H]1CN(C)C(=O)Cc1ccncc1`, the cytotoxicity call is “inactive”.

Turning to `Cc1ccc(S(=O)(=O)Nc2cccc3c2O[C@H](CN(C)Cc2ccc(-c4ccccc4)cc2)[C@@H](C)CN([C@H](C)CO)C3=O)cc1`, the cytotoxicity call was “inactive”.

Take `COc1ccc(S(=O)(=O)N[C@H]2C=C[C@@H](CC(=O)NCCc3ccncc3)O[C@@H]2CO)cc1`: the cytotoxicity call is “inactive”.

For the molecule `CC[C@H]1Sc2ccccc2NC1=O`, the cytotoxicity call is “inactive”.

As for `CCCCNc1ccccc1`, the cytotoxicity call is “inactive”.

Turning to `C[C@H]1CN([C@@H](C)CO)C(=O)c2cc(NS(=O)(=O)c3ccc(F)cc3)ccc2O[C@@H]1CN(C)Cc1ccc(Cl)c(Cl)c1`, the cytotoxicity call was “active”.

Consider `COc1ccc([Si](C)(C)[C@H]2[C@H](CCn3cc([C@H](O)c4ccccc4)nn3)O[C@@]3(C(=O)N(Cc4cccc(N5C(=O)c6cccc7cccc5c67)c4)c4ccccc43)[C@@H]2C)cc1`, for which the cytotoxicity call is “inactive”.

As for `CN1CCN(C(=O)C[C@H]2CC[C@H]3[C@@H](COC[C@H](O)CN3Cc3ccc(Oc4ccccc4)cc3)O2)CC1`, the cytotoxicity call was “inactive”.

`C[C@H](CO)N1C[C@H](C)[C@H](CN(C)Cc2ccc(-c3ccccc3)cc2)Oc2c(NC(=O)Nc3ccc4c(c3)OCO4)cccc2C1=O`: the cytotoxicity call is “inactive”.

`C[C@@H]1CN([C@@H](C)CO)C(=O)c2cccc(NC(=O)Nc3ccc(C(F)(F)F)cc3)c2O[C@@H]1CN(C)Cc1ccc(C(=O)Nc2ccccc2N)cc1`: the cytotoxicity call was “active”.

In the case of `C[C@H](CO)N1C[C@H](C)[C@@H](CN(C)C(=O)Nc2cccc3ccccc23)OCCCC[C@H](C)Oc2ccc(NC(=O)Nc3ccccc3)cc2C1=O`, the cytotoxicity call was “inactive”.

Turning to `CC(C)NC(=O)N(C)C[C@@H]1Oc2ccc(NS(=O)(=O)c3ccc(F)cc3)cc2C(=O)N([C@@H](C)CO)C[C@H]1C`, the cytotoxicity call is “inactive”.

For the molecule `Cn1sc(=O)n(Cc2ccccc2)c1=O`, the cytotoxicity call is “inactive”.

As to `Cc1noc(C)c1S(=O)(=O)Nc1cccc2c1O[C@H](CN(C)S(=O)(=O)c1ccc(F)cc1)[C@@H](C)CN([C@H](C)CO)C2=O`, the cytotoxicity call was “inactive”.
